Data on 40 compounds can be found in ChEMBL document CHEMBL3988442, “University of Dundee, Small-Polar-MMV Screening Library” (2021).

This assay concerns the target Shiga toxin 2 (Escherichia coli O157:H7) (UniProt P09385+P09386). Briefly: E. coli 0.157:H7 Shiga Toxin SOP - stx2 screening assay. Format: functional. More on the design: scale not given: direction of the effect not stated beside the values. The note with it: 30 µM.
`Cc1cc2nc(SCC(=O)N3CCOCC3)n(CC(C)C)c(=O)c2[nH]1`: the Percent Effect was -10.1%.

For the compound `Cc1cc(CN2CCC(c3ccnn3CCO)CC2)no1`, the Percent Effect is -16.1%.

`O=C(CCC(=O)N1CCCC1c1cccs1)N1CCc2sccc2C1` (stereo not given): the Percent Effect is -7.21%.

As for `CN(CC(=O)Nc1ccc(Br)cn1)C(=O)Cc1ccc(O)cc1`, the Percent Effect was found to be 17.8%.

As to `Cc1ccccc1-c1cc(C(=O)NCCN2CCCS2(=O)=O)[nH]n1`, the Percent Effect is -11.4%.

For `COc1cccc(CN2CCN(C(=O)CN3CCOCC3)CC2)n1`, the Percent Effect is -2.5%.

With `COCC(NC(=O)c1cc[nH]n1)c1cccc(C(F)(F)F)c1` (stereo not given), the Percent Effect is -7.89%.

In the case of `CN(C(=O)Cc1ccc(NC(=O)NC2CCC2)cc1)c1ccccc1`, the Percent Effect is -9.88%.

As for `CCc1ccc(O)c(C(=O)NC2CCN(S(=O)(=O)CC)CC2)c1`, the Percent Effect is -13.2%.

In the case of `O=C(c1ccncc1F)N1CCc2ncnc(-c3ccncc3)c2CC1`, the Percent Effect is -0.901%.

`COCC(c1cccc(C(F)(F)F)c1)N(C)C(=O)c1cc(C)n[nH]1` (stereo not given): the Percent Effect is 24.9%.

In the case of `COc1ccccc1CN1CC[C@H]2C[C@@H](C(=O)N3CCCC3)O[C@H]2C1`, the Percent Effect was -13.2%.

Regarding `CCOc1ccc(C#N)cc1NCC(=O)Nc1cc(F)ccc1F`, the Percent Effect stood at 5.62%.

Take `CO[C@H]1CCN(S(=O)(=O)c2cn(C)cn2)[C@H]1Cc1cccnc1`: the Percent Effect is -10.2%.

As to `Cc1nc(CN2C[C@@H]3CN(C(=O)c4cccn4C)C[C@@H]3C2=O)cs1`, the Percent Effect is -4.43%.

Consider `CC(=O)N1CCC2(CCN(C(=O)c3ccc(C)c(C(F)(F)F)c3)CC2)C1`, for which the Percent Effect is -10.7%.

For `COCCN1C(=O)C[C@@H]2[C@H]1CCN2C(=O)COc1ccccc1`, the Percent Effect is -1.37%.

As for `COC1COC2(CCN(Cc3ccccc3Cl)CC2)C1` (stereo not given), the Percent Effect was -11.8%.

Turning to `Cc1occc1C(=O)N1CCc2c(COCC3CC3)cncc2C1`, the Percent Effect is -11.9%.

Turning to `CCCN1CCN(C(=O)c2cnccn2)[C@H]2CS(=O)(=O)C[C@H]21`, the Percent Effect is -11.3%.

Turning to `OC(CN1CCN(Cc2ccc(F)cc2)CC1)C1CC1` (stereo not given), the Percent Effect is -3.92%.

Consider `CCS(=O)(=O)N1CCOC2(CCCN(c3ccc(C)nn3)C2)C1` (stereo not given), for which the Percent Effect is -15.9%.

For the compound `O=C(c1cc(Cl)c2c(c1)OCO2)N1CCCC(n2ccnc2)C1` (stereo not given), the Percent Effect was determined as 4.72%.

For the compound `Cc1cnc(CN(Cc2ccccc2)CC(O)c2cccs2)cn1` (stereo not given), the Percent Effect is -15.5%.

As to `COc1ccc(NC(=O)CNc2ccc(Br)cc2F)cc1`, the Percent Effect is -79.8%.

Take `CCOc1nc2cccnc2n(CC(=O)NCCOC)c1=O`: the Percent Effect was -9.03%.

On to `Cc1cc(C)n(CC2CCCCN2C(=O)c2ccc3c(c2)OCO3)n1` (stereo not given), for which the Percent Effect is -5.42%.

With `O=C(c1ncccn1)N1C[C@H]2CCC[C@@]2(COCc2cccnc2)C1`, the Percent Effect was -6.19%.

Consider `COc1cccc(CNCc2c(C(C)C)nn(C)c2N(C)C)c1OC`, for which the Percent Effect came out at 31.1%.

With `CCN(Cc1nc2c(cnn2C)c(=O)[nH]1)c1ccc(OC)c(OC)c1`, the Percent Effect is -61.1%.

As to `O=C1NCCN(CC2CC2)C12CCN(Cc1ccco1)CC2`, the Percent Effect was -8.3%.

Regarding `O=C(NC1CCCC1)NC1CCC(C(=O)N2CCSCC2)CC1` (stereo not given), the Percent Effect was -37.4%.

Turning to `Cc1nc(-c2ccccc2)n(CC(=O)N(C(C)C)C(C)C)n1`, the Percent Effect stood at 23.2%.

For `O=C(CCCc1ccc(F)cc1)N1C[C@@H](CN2CCOCC2)[C@@H](CO)C1`, the Percent Effect was -6.96%.

On to `Cc1ncc2c(n1)CN(CC(=O)Nc1ccncc1)CC2`, for which the Percent Effect was 5.69%.

For `CC(C)Oc1cccc(CNC(=O)NC(C)(C(=O)O)c2ccco2)c1` (stereo not given), the Percent Effect was determined as 25.1%.

In the case of `O=C(CSc1nc2c(cnn2CCO)c(=O)[nH]1)N1CCCCCC1`, the Percent Effect is -8.39%.

Turning to `CN(Cc1ccccc1)CC(O)Cn1cnc2c(cnn2C)c1=O` (stereo not given), the Percent Effect was -8.29%.

Regarding `Cc1cccc(CNCc2c(C)nn(C)c2N2CCOCC2)n1`, the Percent Effect is -0.864%.

As for `Cc1cc(S(=O)(=O)NCc2cccc(C(=O)N3CCCC3)c2)c(C)s1`, the Percent Effect is 5.68%.
